We go through 17 molecules from PubChem BioAssay (NCI).

Test in all cases: NCI-60 one-dose screen, 48 h (100 = growth as untreated, 0 = no growth, -100 = all killed)
Conditions in all cases: 10 µM unless noted

In assay [1] the test system is T-47D breast.
Assay [2] deals with BT-549 breast.
Assay [3] has as its system MDA-MB-435 melanoma.
The subject of assay [4] is SW-620 colon.
Assay [5] relates to MCF7 breast.
Assay [6] deals with HCT-116 colon.
Assay [7] has as its system HCC-2998 colon.
In assay [8] the test system is KM12 colon.

This is part of a sample that, as a whole, favours compounds with a hit. Of some 83,000 tested, about 20% had one in any assay.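 Compound tested at a single concentration for 48 hours in 96-well plates; a percent growth value below 10 was scored as active.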 Unmarked numbers belong to inactive results. Active and inactive are the calls of the source.

`O=C(Nc1ncc(Cc2ccccc2)s1)c1ccc2c(c1)OCCCO2`: the growth in assay [1] is 18.1%; in assay [2], 48.8%; in assay [3], -34.2% (active); in assay [4], 38.1%; in assay [5], 16.1%; in assay [6], 23%. Further, the growth in assay [7] is 22%.
Take `COC(=O)c1nc(-c2ccccc2)oc1S(=O)(=O)NCC(c1ccc(Cl)cc1)N1CCOCC1` (configuration not stated): the growth was 53.5% in assay [1]; 56% in assay [2]; 64.8% in assay [3]; 18.7% in assay [4]; 31.7% in assay [5]; 62.2% in assay [6]. In assay [7], the growth is 121%.
With `COc1ccc2c(c1)/C(=N/c1n[nH]c(=S)s1)C(=O)N2`, the growth was 69.6% in assay [1]; 113% in assay [2]; 104% in assay [3]; 91.3% in assay [4]; 25.1% in assay [5]; 103% in assay [6]. Further, the growth in assay [7] was 107%.
With `Clc1ccc(-c2cc(-c3ccccc3)nc(NCCNc3ccnc4cc(Cl)ccc34)n2)cc1`, the growth is 11.8% in assay [1]; 88.3% in assay [2]; -56.9% (active) in assay [3]; -63% (active) in assay [4]; -76.8% (active) in assay [5]; -79.4% (active) in assay [6]. Further, the growth in assay [7] is -88.9% (active).
On to `Cc1ccc(-c2nc3nc(-c4ccccc4)nc(N4CCCN(S(C)(=O)=O)CC4)c3o2)cc1`, for which the growth was 92.1% in assay [1]; 94.2% in assay [2]; 34.5% in assay [3]; 44.1% in assay [4]; 65.1% in assay [5]; 24.4% in assay [6]. For the same molecule, the growth in assay [7] is 96.6%.
For `Cc1nnc(-c2ccc3c(c2)nc(/C=C/c2ccccc2)n3C2CCCCC2)o1`, the growth was 52% in assay [1]; 81% in assay [2]; 83.8% in assay [3]; 111% in assay [4]; 77.1% in assay [5]; 64.5% in assay [6]. The growth was 87.7% in assay [7] and 85.1% in assay [8].
Consider `Cc1nn(-c2ccccc2)c(N)c1N=C1NC(=O)/C(=C/c2ccc(Br)cc2)S1`, for which the growth is 85.3% in assay [1]; 78.6% in assay [2]; 49.7% in assay [3]; 84.2% in assay [4]; 78.2% in assay [5]; 68% in assay [6]. In assay [7], the growth was 111%.
Turning to `CCc1n(Cc2ccc3ccccc3n2)cc[n+]1Cc1ccc2ccccc2n1`, the growth is -3.68% (active) in assay [1]; 13.4% in assay [2]; 14% in assay [3]; 38.5% in assay [4]; 13.5% in assay [5]; 35% in assay [6]. The growth in assay [7] is 27.3%.
In the case of `COc1cccc(CNc2c3ccccc3nc3ccccc23)c1`, the growth in assay [1] is 45.9%; in assay [2] it was 68.7%; in assay [3] it was 43%; in assay [4], 25.5%; in assay [5], 14.6%; in assay [6], 9.89% (active). In assay [7], the growth was 39.3%.
For `C=C1C(=O)O[C@H]2[C@H]1CC/C(COC(=O)/C=C\C(=O)NCc1ccc(Cn3c(=O)sn(CCCCC)c3=O)cc1)=C\CC[C@@]1(C)O[C@@H]21`, the growth in assay [1] was 71.7%; in assay [2], 85.8%; in assay [3], 60.6%; in assay [4], 19.2%; in assay [5], 36.6%; in assay [6], 40.3%.
`CN(CCC(=O)c1ccccc1)CCC(=O)c1ccccc1`: the growth is 113% in assay [1]; 79.7% in assay [2]; 102% in assay [3]; 99.8% in assay [4]; 70.2% in assay [5]; 93.3% in assay [6]. The growth in assay [7] is 93.3%.
With `CC[C@]12C=CCN3CC[C@@]4(c5ccc(OC)cc5N(C)[C@H]4[C@@](O)(C(=O)OC)[C@@H]1OC(=O)CCC[P+](c1ccccc1)(c1ccccc1)c1ccccc1)[C@@H]32`, the growth in assay [1] is 1.08% (active); in assay [2] it was 11%; in assay [3], -21.6% (active); in assay [4], 17.4%; in assay [5], -3.34% (active); in assay [6] it was 8.72% (active). In assay [7], the growth was -22.5% (active).
`Oc1ccc(/C=C/c2ccc(O)cc2)cc1`: the growth was 69% in assay [1]; 18.7% in assay [2]; 52.8% in assay [3]; 65.4% in assay [4]; 33.1% in assay [5]; 47% in assay [6]. Moreover, in assay [7], the growth was 96.4%.
Take `O=C(/C=C(O)/C=C/c1cccc2[nH]ccc12)/C=C/c1cccc2[nH]ccc12`: the growth was 65% in assay [1]; 76.4% in assay [2]; -2.09% (active) in assay [3]; 50.5% in assay [4]; 16.5% in assay [5]; 46.3% in assay [6]. Besides, the figures for the growth in assay [7] and in assay [8] were 102% and 95.3%, respectively.
Consider `CCN1CCN(C(=O)[C@]23CC[C@@H](C)[C@H](C)[C@@H]2C2=CC[C@@H]4[C@@]5(C)C/C(=C/c6cccnc6)C(=O)C(C)(C)[C@@H]5CC[C@@]4(C)[C@]2(C)CC3)CC1`, for which the growth was 22% in assay [1]; 41.2% in assay [2]; 24% in assay [3]; 13.3% in assay [4]; 8.54% (active) in assay [5]; 10.3% in assay [6]. Further, the growth in assay [7] was 19.6%; in assay [8] it was 18.2%.
On to `COc1ccc(C(O)c2cc3c(N)c(C(=O)Nc4cccc(Cl)c4C)sc3nc2C)cc1` (configuration not stated), for which the growth in assay [1] is 30.5%; in assay [2], 17.7%; in assay [3], -29.5% (active); in assay [4], 17.9%; in assay [5] it was 17%; in assay [6], 6.73% (active). The growth in assay [7] was 5.81% (active); in assay [8], 6.49% (active).
Regarding `Cc1c2ccncc2c(C)c2c1c1cc(CO)ccc1n2C`, the growth is -17.1% (active) in assay [1]; 10.7% in assay [2]; 6.7% (active) in assay [3]; 1.67% (active) in assay [4]; 4.26% (active) in assay [5]; -22.5% (active) in assay [6]. Further, the growth in assay [7] is 15.5%.
